The source of these data is PubChem BioAssay (EPA / NIEHS).

Active and inactive are the calls of the source. The calls were made as follows: active = hit-call score of the fitted dose curve at least 0.9, where 1 is the maximum; inactive = score below 0.9.

As usually defined, the AC50 is the concentration at which the activity in the assay is half-maximal.

A short description of experiment [1]: ATG_ERE_CIS: Attagene CIS-FACTORIAL HepG2 Assay for Estrogen Response Element (ERE) (AID 2282940). The conditions noted are these: HepG2 ERE cis-reporter, Attagene RNA transcript; actives raise or lower the signal. The procedure, abridged:
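Transient MRTU transfection of human HepG2; cis-element promoters; 24 h dosing; total RNA → RT (oligo dT) → PCR → 6-FAM primer extension → HpaI digest → CE fluorescence. Bidirectional fit, DMSO baseline.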

Experiment [2] in a line: ATG_Ets_CIS: Attagene CIS-FACTORIAL HepG2 Assay for human Erythroblast Transformation Specific (ETS) (AID 2282941). The conditions noted are these: HepG2 ETS cis-reporter transcription, actives raise or lower the signal. The procedure, abridged: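 Human HepG2 hepatoma cells were transiently transfected with promoter-driven reporter constructs and treated for 24 hours. Reporter transcripts were quantified by RT-PCR with fluorescent primer extension; bidirectional curve fitting used DMSO as reference.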

Experiment [3] has as its target Hepatocyte nuclear factor 3-beta (Homo sapiens) (UniProt Q9Y261). Kind of experiment: ATG_FoxA2_CIS: Attagene CIS-FACTORIAL HepG2 Assay for human Forkhead box A2 (FOXA2) (AID 2282942). The conditions noted are these: HepG2 cis-reporter transcription factor activity, 24 h; actives raise or lower the signal. The procedure, abridged: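 Measured: reporter mRNA induction or loss in HepG2 transiently carrying multiple cis-regulated reporter units, 24 h after dosing. Quantified by RT-PCR plus capillary electrophoresis, normalised to DMSO.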

Experiment [4] is described as follows: ATG_FoxO_CIS: Attagene CIS-FACTORIAL HepG2 Assay for human Forkhead box O (FoxO) (AID 2282943). Conditions: HepG2 Attagene cis-reporter, FoxO element, mRNA; actives raise or lower the signal. The procedure, abridged:
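HepG2 cells transiently transfected with cis-promoter-driven multiple reporter transcription units; 24 h after chemical dosing, reporter mRNA quantified by RT-PCR, fluorescent primer extension, HpaI digestion and capillary electrophoresis. Bidirectional fitting versus DMSO baseline.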

Experiment [5] in a line: ATG_GATA_CIS: Attagene CIS-FACTORIAL HepG2 Assay for human GATA Binding Protein (AID 2282944). The conditions noted are these: HepG2 GATA cis-element reporter, Attagene multiplex mRNA; actives raise or lower the signal. The procedure, abridged: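 Transient MRTU transfection, HepG2, 24 h compound exposure. Total RNA → oligo(dT) RT → PCR → 6-FAM primer extension → HpaI cut → CE. Bidirectional fit vs DMSO.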

A short description of experiment [6]: ATG_GLI_CIS: Attagene CIS-FACTORIAL HepG2 Assay for human Zinc Finger Protein GLI1 (AID 2282945). Conditions: HepG2, Attagene cis-factorial reporter mRNA, GLI element; actives raise or lower the signal. A digest of the protocol:
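HepG2 cells transiently transfected with cis-promoter multiplexed reporter units report endogenous transcription factor activity. After 24 h chemical exposure, reporter mRNA was quantified by RT-PCR, 6-FAM labelling, HpaI digestion and capillary electrophoresis, with bidirectional fitting against DMSO.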

A short description of experiment [7]: ATG_ISRE_CIS: Attagene CIS-FACTORIAL HepG2 Assay for human Interferon Regulatory Factor 1 (IRF1) binding to an Interferon-Stimulated Response Element (ISRE) (AID 2282948). The conditions noted are these: HepG2 ISRE cis-reporter (Attagene), mRNA transcription readout; actives raise or lower the signal. The procedure, abridged:
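Cell-based cis-reporter assay; HepG2; 24 h exposure; reporter mRNA by RT-PCR plus capillary electrophoresis fluorescence; activity in either direction scored relative to DMSO.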

Experiment [8] is described as follows: ATG_M_32_CIS: Attagene CIS-FACTORIAL HepG2 Assay for M32 Transcription Factor (Internal Marker) (AID 2282949).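 Also: background control marker of the multiplexed CIS panel rather than a real target.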 Conditions: HepG2 Attagene cis-factorial M32 reporter, mRNA; actives raise or lower the signal. A digest of the protocol:
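HepG2 cells transiently transfected with multiplexed cis-regulated reporter units, dosed 24 h. Reporter mRNA quantified by RT-PCR, 6-FAM labelling, HpaI digestion and capillary electrophoresis; bidirectional fit vs DMSO.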

The target in experiment [9] is Bile acid receptor (Homo sapiens) (UniProt Q96RI1). Kind of experiment: ATG_IR1_CIS: Attagene CIS-FACTORIAL HepG2 Assay for human Nuclear Receptor Subfamily 1 Group H Member 4 (NR1H4), IR1 submotif (AID 2282946). The conditions noted are these: IR1 reporter transcription, actives raise or lower the signal. A digest of the protocol:
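Transient MRTU transfection, HepG2; 24 h dosing; RNA → RT-PCR → 6-FAM primer extension → HpaI digest → capillary electrophoresis fluorescence. Gain/loss of signal fitted relative to DMSO.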

Experiment [10] can be described thus: ATG_GRE_CIS: Attagene CIS-FACTORIAL HepG2 Assay for human Glucocorticoid Response Elements (GRE) (AID 2282947). Conditions: HepG2 GRE cis-reporter, Attagene multiplex mRNA; actives raise or lower the signal. The procedure, abridged:
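Following 24 h chemical exposure of transiently transfected HepG2 cells, total RNA was reverse-transcribed and reporter cDNA amplified, fluorescently labelled and sized by capillary electrophoresis. Signal gain or loss was fitted relative to DMSO vehicle.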

Hepatocyte nuclear factor 3-beta (Homo sapiens), sequence (Q9Y261 whole entry, looked up): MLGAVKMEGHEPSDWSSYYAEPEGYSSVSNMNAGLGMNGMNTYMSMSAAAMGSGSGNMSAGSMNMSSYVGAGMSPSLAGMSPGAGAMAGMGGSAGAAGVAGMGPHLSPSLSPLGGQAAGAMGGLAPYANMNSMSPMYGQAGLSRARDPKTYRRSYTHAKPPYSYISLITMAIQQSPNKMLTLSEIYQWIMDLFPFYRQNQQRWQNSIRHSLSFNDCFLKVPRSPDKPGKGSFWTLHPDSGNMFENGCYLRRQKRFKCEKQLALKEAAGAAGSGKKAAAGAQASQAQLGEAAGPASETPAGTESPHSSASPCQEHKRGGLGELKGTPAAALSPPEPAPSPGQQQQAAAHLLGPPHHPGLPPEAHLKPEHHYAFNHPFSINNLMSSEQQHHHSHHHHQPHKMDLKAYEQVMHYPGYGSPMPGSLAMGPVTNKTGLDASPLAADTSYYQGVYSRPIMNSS
Bile acid receptor (Homo sapiens), sequence (Q96RI1 whole entry, looked up): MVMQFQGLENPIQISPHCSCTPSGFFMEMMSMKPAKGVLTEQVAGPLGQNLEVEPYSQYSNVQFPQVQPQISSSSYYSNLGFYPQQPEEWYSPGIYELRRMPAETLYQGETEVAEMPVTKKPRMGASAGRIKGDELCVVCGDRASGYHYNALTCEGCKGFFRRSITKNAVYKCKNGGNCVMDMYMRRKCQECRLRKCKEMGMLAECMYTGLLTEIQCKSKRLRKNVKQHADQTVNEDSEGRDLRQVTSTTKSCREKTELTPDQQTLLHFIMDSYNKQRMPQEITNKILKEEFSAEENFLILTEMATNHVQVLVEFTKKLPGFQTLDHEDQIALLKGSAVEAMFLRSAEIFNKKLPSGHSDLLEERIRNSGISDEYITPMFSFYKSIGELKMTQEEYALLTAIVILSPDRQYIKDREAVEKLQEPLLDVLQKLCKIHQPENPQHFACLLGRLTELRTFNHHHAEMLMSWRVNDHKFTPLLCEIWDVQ

For the compound `CC1CN1P(=O)(N1CC1C)N1CC1C` (stereo not drawn), the result in [1], in [2], in [3], in experiment [4], in [5] and in experiment [6] was inactive. Also, the call in experiment [7] and in experiment [8] was inactive.
As for `COc1cc2c(cc1OC)[C@@]13CCN4CC5=CCO[C@H]6CC(=O)N2[C@H]1[C@H]6[C@H]5C[C@H]43`, the outcome in experiment [1], in experiment [2], in experiment [3], in experiment [4], in experiment [5] and in experiment [6] was inactive. The result in experiment [7] and in experiment [8] was inactive.
On to `CCCCC(CC)CO[N+](=O)[O-]` (stereo not drawn), for which the call in experiment [1], in experiment [2], in [3], in [4], in experiment [5] and in experiment [6] was inactive. In addition, the outcome in experiment [7] and in [8] was inactive.
For `Cl/C=C/Cl`, the outcome in experiment [1], in [2], in experiment [3], in experiment [4], in experiment [5] and in experiment [6] was inactive. Also, the compound was classed as inactive in [7] and in experiment [8].
In the case of `CC(C)(OO)c1ccccc1`, the compound was classed as inactive in experiment [1], in experiment [2], in experiment [3], in experiment [4], in [5] and in experiment [9]. Besides, the call in [10], in [7] and in experiment [8] was inactive.
On to `COP(=O)(OC)OC`, for which the compound was called inactive in [1], in experiment [2], in experiment [3], in experiment [4], in experiment [5] and in experiment [9]. Also, the outcome in experiment [10], in [7] and in experiment [8] was inactive.
On to `O=S(=O)(c1ccc(Cl)cc1)c1ccc(Cl)cc1`, for which the call in experiment [1], in [2], in experiment [3], in [4], in [5] and in [6] was inactive. Besides, the outcome in [7] and in experiment [8] was inactive.
`CN(CCCC(=O)c1cccnc1)N=O`: the result in experiment [1], in experiment [2], in experiment [3], in experiment [4], in experiment [5] and in [9] was inactive. The compound was classed as inactive in experiment [10], in [7] and in experiment [8].
In the case of `COc1ccc(C=O)cc1OC`, in experiment [1], the AC50 was 15.2 µM (active). Further, the result in experiment [2], in [3], in [4], in [5], in experiment [6] and in experiment [7] was inactive. For the same compound, in [8], the compound was classed as inactive.
With `Cc1cc(Cl)ccc1O[C@H](C)C(=O)O`, the compound was classed as inactive in [1], in experiment [2], in [3], in [4], in experiment [5] and in experiment [6]. The result in experiment [7] and in [8] was inactive.
As to `NC(=S)Nc1ccccc1`, the AC50 in experiment [1] was 39.2 µM (active). The compound was classed as inactive in [2], in experiment [3], in experiment [4], in experiment [5], in experiment [9] and in experiment [10]. Also, the compound was called inactive in experiment [7] and in experiment [8].
For the compound `CNC`, the compound was classed as inactive in experiment [1], in experiment [2], in experiment [3], in experiment [4], in experiment [5] and in [6]. Moreover, the call in [7] and in [8] was inactive.
As for `CCOP(=S)(OCC)Oc1ccc(S(C)=O)cc1` (stereo not drawn), the outcome in [1], in [2], in experiment [3], in experiment [4], in experiment [5] and in experiment [6] was inactive. Also, the outcome in experiment [7] and in [8] was inactive.
As for `COc1cc(OC)nc(NC(=O)NS(=O)(=O)c2ncccc2C(=O)N(C)C)n1`, the compound was called inactive in [1], in experiment [2], in experiment [3], in experiment [4], in experiment [5] and in experiment [6]. Also, the result in experiment [7] and in experiment [8] was inactive.
As for `N#Cc1ccccn1`, the compound was classed as inactive in experiment [1], in [2], in experiment [3], in experiment [4], in [5] and in experiment [6]. For the same compound, the compound was classed as inactive in [7] and in [8].
With `N#CCCO`, the result in experiment [1], in [2], in experiment [3], in experiment [4], in experiment [5] and in experiment [9] was inactive. The result in experiment [10], in experiment [7] and in experiment [8] was inactive.
Consider `OCC(O)CCl` (stereo not drawn), for which the compound was called inactive in experiment [1], in experiment [2], in experiment [3], in experiment [4], in experiment [5] and in experiment [6]. Moreover, the outcome in [7] and in experiment [8] was inactive.
Take `CC(C)C1CCC(Cc2ccc(Cl)cc2)C1(O)Cn1cncn1` (stereo not drawn): the outcome in experiment [1], in [2], in experiment [3], in [4], in experiment [5] and in experiment [9] was inactive. Also, the result in experiment [10], in experiment [7] and in experiment [8] was inactive.
For `O=[N+]([O-])c1ccc(O)c([N+](=O)[O-])c1`, the compound was classed as inactive in [1], in experiment [2], in experiment [3], in experiment [4], in experiment [5] and in [6]. Further, the compound was called inactive in experiment [7] and in experiment [8].
